From PubChem BioAssay (Tox21)
Values without a mark were called inactive. Where a call stands in place of a potency, no number is given. Activity calls are given as the source filed them. Unless noted, calls follow the shape of the dose curve; as a rule, active = well fitted curve in the direction sought with a large enough effect in the repeat runs; inconclusive = weak or mixed curves; inactive = no such curve, though single readings can be large; an effect the other way counts as inactive or inconclusive.

Columns and labels:
[1] = qHTS assay to identify small molecule antagonists of the thyroid receptor (TR) signaling pathway - cell viability counter screen (AID 743064); also: nearly all actives have a fitted effect of over 50% in size; also: potency is read from the fitted curve at half-maximal effect
How it was run: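 Same-well viability check: GH3.TRE-Luc cells stimulated with 1 nM T3 alongside test compound for 23.5 h, followed by CellTiter-Fluor fluorescence.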

[2] = qHTS assay to identify small molecule antagonists of the thyroid receptor (TR) signaling pathway (AID 743065); also: nearly all actives have a fitted effect of over 55% in size; also: potency is read from the fitted curve at half-maximal effect
How it was run: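 Antagonism measured as loss of luciferase signal in GH3 cells stably carrying a TRE-luciferase reporter, co-treated with compound and T3 (1 nM final) for 23.5 h at 37 C. Viability was read in the same well by CellTiter-Fluor.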

[3] = qHTS assay to identify small molecule antagonists of the estrogen receptor alpha (ER-alpha) signaling pathway - cell viability counter screen (AID 743074; calls by dose curve; also: nearly all actives have a fitted effect of over 45% in size; also: potency is read from the fitted curve at half-maximal effect)
[4] = target: Estrogen receptor (Homo sapiens) (UniProt P03372); assay: qHTS assay to identify small molecule agonists of the estrogen receptor alpha (ER-alpha) signaling pathway (AID 743075; calls by dose curve; also: potency is read from the fitted curve at half-maximal effect)
Estrogen receptor (Homo sapiens), sequence (P03372 whole entry, looked up): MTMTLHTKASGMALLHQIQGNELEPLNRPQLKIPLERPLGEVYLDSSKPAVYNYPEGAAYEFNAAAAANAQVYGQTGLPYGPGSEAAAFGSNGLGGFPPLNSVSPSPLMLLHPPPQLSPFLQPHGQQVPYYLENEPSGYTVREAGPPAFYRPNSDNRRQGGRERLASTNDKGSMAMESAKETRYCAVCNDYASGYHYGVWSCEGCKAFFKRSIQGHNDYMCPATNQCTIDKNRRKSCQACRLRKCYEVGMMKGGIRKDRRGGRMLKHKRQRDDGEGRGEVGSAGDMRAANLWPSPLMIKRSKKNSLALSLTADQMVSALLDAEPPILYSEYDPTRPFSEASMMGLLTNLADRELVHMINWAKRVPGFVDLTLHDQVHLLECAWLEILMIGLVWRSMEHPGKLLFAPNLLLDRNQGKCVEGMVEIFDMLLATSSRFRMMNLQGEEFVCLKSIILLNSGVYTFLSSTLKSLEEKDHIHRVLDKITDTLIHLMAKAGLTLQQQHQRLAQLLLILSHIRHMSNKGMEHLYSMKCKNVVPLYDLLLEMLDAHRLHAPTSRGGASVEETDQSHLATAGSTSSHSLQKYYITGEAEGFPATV

[5] = target: Estrogen receptor (Homo sapiens) (UniProt P03372); assay: qHTS assay to identify small molecule agonists of the estrogen receptor alpha (ER-alpha) signaling pathway using the BG1 cell line (AID 743079); conditions: BG1Luc4E2 cells, ERE-luciferase agonist, 22 h; activation: at 70.3 µM (top of the series); also: nearly all actives have a fitted effect of over 20% in size; also: potency is read from the fitted curve at half-maximal effect
[6] = qHTS assay to identify small molecule antagonists of the estrogen receptor alpha (ER-alpha) signaling pathway using the BG1 cell line - cell viability counter screen (AID 743081);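 also: compound given together with 17beta-estradiol as the ER stimulus; nearly all actives have a fitted effect of over 45% in size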; also: potency is read from the fitted curve at half-maximal effect
[7] = target: Aromatase (Homo sapiens) (UniProt P11511); assay: qHTS assay to identify aromatase inhibitors (AID 743083); also: nearly all actives have a fitted effect of over 55% in size; also: potency is read from the fitted curve at half-maximal effect
Aromatase (Homo sapiens), sequence (P11511 whole entry, looked up): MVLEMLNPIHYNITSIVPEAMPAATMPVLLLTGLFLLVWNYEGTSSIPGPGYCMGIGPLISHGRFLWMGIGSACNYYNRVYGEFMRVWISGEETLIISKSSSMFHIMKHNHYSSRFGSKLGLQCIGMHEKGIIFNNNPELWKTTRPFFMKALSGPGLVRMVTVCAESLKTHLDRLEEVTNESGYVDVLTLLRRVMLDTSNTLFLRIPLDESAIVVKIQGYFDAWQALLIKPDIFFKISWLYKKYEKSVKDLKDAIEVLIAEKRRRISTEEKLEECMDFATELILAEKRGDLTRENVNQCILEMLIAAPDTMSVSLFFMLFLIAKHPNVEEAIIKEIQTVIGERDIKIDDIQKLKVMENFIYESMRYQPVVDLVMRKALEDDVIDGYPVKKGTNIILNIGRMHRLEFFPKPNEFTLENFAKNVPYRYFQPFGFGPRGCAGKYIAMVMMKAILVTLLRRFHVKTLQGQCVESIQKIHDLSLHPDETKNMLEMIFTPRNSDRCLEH

[8] = qHTS assay to identify aromatase inhibitors - cell viability counter screen (AID 743084);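 also: cells stimulated with testosterone during compound exposure; nearly all actives have a fitted effect of over 55% in size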; also: potency is read from the fitted curve at half-maximal effect
[9] = target: Aryl hydrocarbon receptor (Homo sapiens) (UniProt P35869); assay: qHTS assay to identify small molecule that activate the aryl hydrocarbon receptor (AhR) signaling pathway (AID 743085); also: nearly all actives have a fitted effect of over 15% in size; also: potency is read from the fitted curve at half-maximal effect;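 as to activation: HG2L7.5c1 human HepG2 liver cells with stably integrated DRE-driven firefly reporter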
Aryl hydrocarbon receptor (Homo sapiens), sequence (P35869 whole entry, looked up): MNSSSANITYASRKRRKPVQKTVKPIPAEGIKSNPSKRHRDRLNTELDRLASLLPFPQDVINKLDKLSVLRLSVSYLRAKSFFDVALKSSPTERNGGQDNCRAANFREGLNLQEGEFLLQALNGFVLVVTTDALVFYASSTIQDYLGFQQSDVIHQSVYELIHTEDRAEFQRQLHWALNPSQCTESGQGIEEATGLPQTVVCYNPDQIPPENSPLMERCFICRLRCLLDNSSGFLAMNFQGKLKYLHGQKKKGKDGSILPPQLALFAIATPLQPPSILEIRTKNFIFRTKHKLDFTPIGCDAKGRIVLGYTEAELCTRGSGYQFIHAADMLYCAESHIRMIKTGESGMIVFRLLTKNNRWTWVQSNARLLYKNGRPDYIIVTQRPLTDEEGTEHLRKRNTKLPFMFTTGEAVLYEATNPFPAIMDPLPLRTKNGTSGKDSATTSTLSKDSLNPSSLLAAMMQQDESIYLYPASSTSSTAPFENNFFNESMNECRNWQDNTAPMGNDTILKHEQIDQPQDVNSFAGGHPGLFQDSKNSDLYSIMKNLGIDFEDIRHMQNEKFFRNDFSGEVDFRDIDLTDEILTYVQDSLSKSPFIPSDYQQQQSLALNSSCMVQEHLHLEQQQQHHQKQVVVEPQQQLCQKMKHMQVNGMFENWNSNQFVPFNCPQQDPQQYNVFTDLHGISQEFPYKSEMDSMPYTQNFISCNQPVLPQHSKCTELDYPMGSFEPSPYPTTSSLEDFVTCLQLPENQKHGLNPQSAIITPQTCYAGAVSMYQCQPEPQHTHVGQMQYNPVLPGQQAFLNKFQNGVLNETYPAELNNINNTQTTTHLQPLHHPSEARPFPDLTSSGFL
How it was run: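 Reporter assay in engineered HepG2 line HG2L7.5c1, whose plasmid carries twenty dioxin responsive elements upstream of firefly luciferase. Treatment lasted 24 h at 37C; ONE-Glo luminescence gauged induction.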

[10] = qHTS assay to identify small molecule that activate the aryl hydrocarbon receptor (AhR) signaling pathway - cell viability counter screen (AID 743086); also: nearly all actives have a fitted effect of over 45% in size; also: potency is read from the fitted curve at half-maximal effect
How it was run: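 Cytotoxicity counter screen: CellTiter-Fluor signal (30 min, 37 C) in 4000 HepG2 cells/well carrying the DRE-luciferase reporter, following 24 h compound exposure at 37 C.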

[11] = target: Peroxisome proliferator-activated receptor gamma (Homo sapiens) (UniProt P37231); assay: qHTS assay to identify small molecule agonists of the peroxisome proliferator-activated receptor gamma (PPARg) signaling pathway (AID 743094; active = well fitted activation curve with a large enough effect in the signal ratio in the repeat runs, not every such curve was filed as active; inconclusive = weak or mixed curves, or effect the other way; inactive = no such curve, though single readings can be large or run the other way; the % refers to the signal ratio)
Peroxisome proliferator-activated receptor gamma (Homo sapiens), sequence (P37231 whole entry, looked up): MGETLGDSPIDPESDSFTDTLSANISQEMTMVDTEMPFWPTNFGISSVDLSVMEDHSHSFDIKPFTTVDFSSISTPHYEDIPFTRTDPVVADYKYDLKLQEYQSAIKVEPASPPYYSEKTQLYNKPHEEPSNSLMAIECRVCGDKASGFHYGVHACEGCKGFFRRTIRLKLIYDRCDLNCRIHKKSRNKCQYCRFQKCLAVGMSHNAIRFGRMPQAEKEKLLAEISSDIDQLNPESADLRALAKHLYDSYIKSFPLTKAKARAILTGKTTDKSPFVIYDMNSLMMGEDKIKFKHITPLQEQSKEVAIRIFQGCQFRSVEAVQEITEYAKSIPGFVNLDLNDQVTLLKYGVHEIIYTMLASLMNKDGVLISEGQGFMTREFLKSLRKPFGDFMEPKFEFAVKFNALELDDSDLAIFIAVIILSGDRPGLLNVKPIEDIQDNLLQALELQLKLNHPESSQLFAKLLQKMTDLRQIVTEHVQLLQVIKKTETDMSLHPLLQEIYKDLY
How it was run: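 Cells from the PPARg UAS-bla HEK293H line are plated and incubated 5 h at 37C. Compounds in DMSO are pinned in and left 17 h at 37C. LiveBLAzer B/G substrate is then added for 1 h at room temperature before fluorescence is measured.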

[12] = qHTS assay to identify small molecule phospholipidosis (PLD) inducers (AID 1259344; active = well fitted curve in the direction sought with a large enough effect; inconclusive = small, poorly fitted or top-dose-only effect, or another doubt; inactive = no such curve, though single readings can be large; an effect the other way counts as inactive or inconclusive)
How it was run: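 Accumulated phospholipid, stained red by LipidTOX during 24 h compound treatment of HepG2 cells at 37 C, is quantified from images as pit number and intensity, normalised per cell using Hoechst-stained nuclei.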

[13] = system: thyroid hormone receptor (rat, GH3 cells); assay: qHTS assay to identify small molecule agonists of the thyroid receptor (TR) signaling pathway (AID 743066; calls by dose curve)
[14] = target: Estrogen receptor (Homo sapiens) (UniProt P03372); assay: qHTS assay to identify small molecule antagonists of the estrogen receptor alpha (ER-alpha) signaling pathway (AID 743069; active = well fitted curve in the direction sought with a large enough effect in the signal ratio in the repeat runs, not every such curve was filed as active; inconclusive = weak or mixed curves, or effect the other way; inactive = no such curve, though single readings can be large or run the other way; the % refers to the signal ratio; also: potency is read from the fitted curve at half-maximal effect)
How it was run: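 Fluorescence intensity from a beta-lactamase FRET substrate served as the read-out. Cells: HEK293 with stably integrated ER-alpha-UAS-bla reporter. Agonist 17beta-estradiol was co-added with compounds; incubation 18 hr at 37C, substrate 2 hr at room temperature.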

[15] = qHTS assay to identify small molecule antagonists of the estrogen receptor alpha (ER-alpha) signaling pathway using the BG1 cell line (AID 743080; calls by dose curve;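 also: BG1 cells stimulated with 17beta-estradiol alongside compound; nearly all actives have a fitted effect of over 25% in size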; also: potency is read from the fitted curve at half-maximal effect)
How it was run: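 Readout is ONE-Glo luminescence, taken 30 min at room temperature after reagent addition, preceded by a CellTiter-Fluor viability read; BG1-Luc-4E2 cells had received compound and 17beta-estradiol for 21.5 h at 37 C.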

Structure (SMILES)	Potency [1]	Potency [2]	Potency [3]	Potency [4]	Potency [5]	Potency [6]	Potency [7]	Potency [8]	Potency [9]	Potency [10]	Potency [11]	PLD induction [12]	Potency [13]	Potency [14]	Potency [15]	Potency [12]
COc1ccc(C2NC(=S)N3C(c4ccc(OC)c(OC)c4)NC(=S)N23)cc1OC (centres undefined)	0.188 µM (active)	0.0841 µM (active)	inactive	inactive	inactive	inactive	0.168 µM (active)	0.188 µM (active)	inactive	0.211 µM (active)	inactive	-4.32% [at 7.66 µM]	–	–	–	–
Cc1cccc(C)c1N(CCCc1cccnc1)C(=O)C(C)N (centres undefined)	inactive	–	inactive	inactive	inactive	inactive	5.96 µM (active)	inactive	inactive	inactive	inactive	-1.49% [at 1.53 µM]	inactive	inactive	inactive	–
C=C1C(=C/C=C2\CCC[C@]3(C)[C@@H]([C@H](C)/C=C/[C@H](C)C(C)C)CC[C@@H]23)C[C@@H](O)C[C@@H]1O	29.8 µM (active)	29.8 µM (active)	–	inactive	inactive	–	–	–	–	inactive	–	–	inactive	–	–	inactive
O.O=C([O-])CC([S-])C(=O)[O-].[Au+].[Na+].[Na+] (centres undefined)	inactive	–	inactive	inactive	inactive	inactive	inactive	inactive	inactive	–	–	–	inactive	inactive	inactive	inactive
CCCCCC(O)/C=C/C=O (centres undefined)	inactive	inactive	–	–	–	inactive	inactive	inactive	inactive	inactive	inactive	–	inactive	–	–	inactive
COC(=O)C1=C(C)NC(C)=C(C(=O)O[C@H]2CCN(Cc3ccccc3)C2)[C@H]1c1cccc([N+](=O)[O-])c1	13.3 µM (active)	18.8 µM (active)	inactive	inactive	inactive	–	inactive	–	–	29.8 µM (active)	–	–	–	26.8 µM [inhibitor] (active)	–	inactive
CC[C@]1(O)CC2CN(CCc3c([nH]c4ccccc34)[C@@](C(=O)OC)(c3cc4c(cc3OC)N(C)[C@H]3[C@@](O)(C(N)=O)[C@H](O)[C@]5(CC)C=CCN6CC[C@]43[C@@H]65)C2)C1 (some centres undefined)	0.335 µM (active)	0.168 µM (active)	–	–	inactive	–	inactive	–	–	–	–	–	–	–	0.15 µM (active)	inactive
CC(=O)O[C@H]1CC[C@@]2(C)C(=CC[C@H]3[C@@H]4CC[C@H](C(C)=O)[C@@]4(C)CC[C@@H]32)C1	inactive	inactive	–	16.9 µM [inconclusive] (active)	–	inactive	inactive	inactive	inactive	inactive	inactive	6.8% [at 7.66 µM]	inactive	–	–	–
O=C(O)[C@@H](O)[C@H](O)[C@H](O)[C@@H](O)C(=O)O (tested in a mixture with another compound)	inactive	inactive	–	–	–	–	inactive	inactive	inactive	inactive	inactive	–	inactive	–	–	inactive
CO[C@H]1C[C@H](O[C@H]2[C@H](C)O[C@@H](O[C@@H]3/C(C)=C/C[C@@H]4C[C@@H](C[C@]5(C=C[C@H](C)[C@@H](C6CCCCC6)O5)O4)OC(=O)[C@@H]4C=C(C)[C@@H](O)[C@H]5OC/C(=C\C=C\[C@@H]3C)[C@]54O)C[C@@H]2OC)O[C@@H](C)[C@@H]1O	2.66 µM (active)	2.66 µM (active)	16.9 µM (active)	inactive	–	21.1 µM (active)	inactive	inactive	inactive	inactive	–	–	–	–	–	inactive
Cc1c(N)nc(C(CC(N)=O)NCC(N)C(N)=O)nc1C(=O)NC(C(=O)NC(C)C(O)C(C)C(=O)NC(C(=O)NCCc1nc(-c2nc(C(=O)NCCCN[C@@H](C)c3ccccc3)cs2)cs1)C(C)O)C(O[C@@H]1O[C@@H](CO)[C@@H](O)[C@H](O)[C@@H]1O[C@H]1O[C@H](CO)[C@@H](O)[C@H](OC(N)=O)[C@@H]1O)c1cnc[nH]1 (some centres undefined)	1.68 µM (active)	3.76 µM (active)	inactive	–	–	inactive	–	–	–	inactive	–	1.81% [at 7.66 µM]	inactive	–	–	–
CC(=O)O[C@H]1CC[C@@]2(C)C(=CC[C@@H]3[C@@H]2CC[C@]2(C)C(c4cccnc4)=CC[C@@H]32)C1	29.8 µM (active)	–	inactive	13.4 µM [activator] (active)	29.8 µM (active)	inactive	inactive	inactive	–	inactive	inactive	–	inactive	inactive	inactive	inactive
CCC(=O)OCC(=O)[C@@]1(OC(=O)CC)[C@@H](C)C[C@H]2[C@@H]3CCC4=CC(=O)C=C[C@]4(C)[C@@]3(Cl)[C@@H](O)C[C@@]21C	inactive	–	inactive	–	inactive	inactive	2.66 µM (active)	inactive	10.6 µM (active)	inactive	–	–	inactive	inactive	–	inactive
CS(=O)(=O)OCCCNCCCOS(C)(=O)=O	inactive	inactive	inactive	–	–	–	inactive	inactive	inactive	inactive	–	–	inactive	–	–	inactive
CS(=O)(=O)Nc1cc2occ(NC=O)c(=O)c2cc1Oc1ccccc1	inactive	inactive	inactive	–	–	inactive	inactive	inactive	inactive	–	inactive	–	inactive	–	–	inactive
N[C@H](CCC(=O)O)C(=O)O	inactive	–	inactive	inactive	inactive	inactive	inactive	inactive	inactive	inactive	inactive	0.563% [at 7.66 µM]	inactive	inactive	inactive	–
